# According to publication PMC5540273 (PLoS ONE, 2017):
# System: CLK4
# Settings: concentration: 1 μM, replicates: in singlicate; n = 1
# 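Further: KINOMEscan kinase panel screen.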
row,Structure (SMILES),%Inh
1,Nc1nccc2scc(-c3ccc4c(c3)CCN4C(=O)Cc3ccccc3)c12 [GSK2576924],25%
2,CCC(=O)c1c(-c2ccccc2)c2cc(Cl)ccc2c(=O)n1Cc1cc(S(C)(=O)=O)n(CC(F)F)n1,0%
3,O=c1cc(N2CCOCC2)nc2n(Cc3ccc(F)c(Cl)c3)ccn12 [GSK2297099],45%
4,Fc1cccc(CSc2nnc(-c3ccc4c(c3)CCO4)o2)c1,78%
5,Cc1cccc(-c2nc(Nc3ccc4c(cnn4C)c3)c3ccccc3n2)n1 [GW876731],0%
6,COc1cccc(C2=C(Nc3cccc(C(=O)O)c3)C(=O)NC2=O)c1 [SB-390770],20%
7,Nc1ncnc2c1ncn2-c1cccc2ccccc12 [SKF-97184],0%
8,Nc1ncnc2c1ncn2-c1ccc(Cl)cc1 [AH2635],3%
9,COc1cc2ncn(-c3cc(OCc4ccncc4)c(C(N)=O)s3)c2cc1OC [GSK336313],0%
10,Cl.c1ccc(Cn2cnc3cc(Nc4ncnc5ccccc45)ccc32)cc1 [GW272142],20%
11,C[C@@H]1CC[C@H](C(=O)NC2CCCCC2)CN1c1cc(-c2ccc3c(N)n[nH]c3c2)nc(N)n1 [GSK2291363],35%
12,Nc1n[nH]c2ncc(-c3ccccc3)cc12 [SB-517081],66%
13,CN1C(=O)C(Nc2cc(Cl)c(O)c(Cl)c2)=C(c2ccc(Cl)cc2)C1=O [SB-404321],0%
14,COc1ccc(-c2cc3c(C)nc(N)nc3n([C@H]3CC[C@H](O)CC3)c2=O)cn1,0%
15,COc1cc(Nc2nccc(N3CCC(NC(=O)C4COc5ccccc5O4)C3)n2)cc(OC)c1OC (stereo not shown) [GSK1379761],0%
16,CC(C)(C)c1ccc(C(=O)Nc2cn3cc(-c4ccccc4)ccc3n2)cc1,7%
17,CN1C(=O)C(Nc2ccccc2)=C(c2ccccc2)C1=O [SB-300079],0%
18,CCC(=O)c1c(-c2ccccc2)c2cc(Cl)ccc2c(=O)n1Cc1ccc(C(=O)O)cc1,0%
19,CCS(=O)c1ccc(-c2coc3ccc(-c4nnc(C)o4)cc23)cc1 (stereo not shown),5%

row,Structure (SMILES),%Inh
1,COc1cc(Nc2nccc(N3CCC(NC(=O)C(C)c4ccc(Cl)cc4)C3)n2)cc(OC)c1OC (stereo not shown) [GSK1379757],18%
2,COc1cccc(-n2cnc3c(N)ncnc32)c1 [SKF-97416],0%
3,OCCCNc1nccc(-c2c(-c3cccc(C(F)(F)F)c3)nn3cc(C(F)(F)F)ccc23)n1 [GW630813],16%
4,COc1cc2nccc(Nc3cccc(Oc4ccccc4)c3)c2cc1OC.Cl [GW284543],0%
5,CN(C)c1cc(-c2ccc3c(N)n[nH]c3c2)nc(N)n1 [GSK2219329],51%
6,Cl.NS(=O)(=O)c1cccc(Nc2cc(-c3ccc(F)cc3)n[nH]2)c1 [GW824645],0%
7,Nc1nc(N)c2nc(-c3ccccc3)[nH]c2n1 [SKF-12778],32%
8,COc1cc2ncn(-c3cc(OCc4ccc(S(C)(=O)=O)cc4)c(C(N)=O)s3)c2cc1OC [GW869979],0%
9,COc1ccc(-c2cc3c(C)nc(N)nc3n([C@H]3CC[C@H](OCCO)CC3)c2=O)cn1,0%
10,CCn1c(-c2nonc2N)nc2ccccc21 [SB-693162/GW549034],0%
11,COc1cc2ncn(-c3cc(OCCCc4ccccc4)c(C(N)=O)s3)c2cc1OC [GSK205189],9%
12,COc1ccc(CNC(=O)NC2CCN(c3ccnc(Nc4ccc(F)cc4)n3)C2)cc1 (stereo not shown) [GSK1379706],8%
13,Cc1ccccc1COc1cc(-n2cnc3cc(Cl)ccc32)sc1C(N)=O [GW813349],6%
14,Nc1n[nH]c2nnc(-c3ccccc3)c(-c3ccccc3)c12 [GW554060],12%
15,Cc1nnc(-c2ccc3ncn(-c4ccc(S(C)=O)cc4)c3c2)o1 (stereo not shown),40%
16,CCc1ccc(-c2ccc3c(c2)-c2nn(C)cc2S(=O)(=O)N3C)cc1,0%
17,Cc1c(Cn2c(C)nn3c(=O)cc(N4CCO[C@H](C)C4)nc23)cccc1C(F)(F)F [GSK2373690],32%
18,CCc1nc(-c2cccc(C)c2)c(-c2ccncc2)s1,0%
